An excerpt weighted towards active compounds, which were near 8.8% of everything screened.
HT1080-NT tox – kills 2HG-producing HT-1080-NT fibrosarcoma cells. Potency, µM (series often up to 46.1 µM), hits mostly cytotoxic. HT-1080-NT fibrosarcoma viability, CellTiter-Glo ATP luminescence, 48 h. 1.6% of 360,000 active;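 note: NT is the 2HG producing partner of a matched IDH1 knockdown line; nearly all actives have a fitted effect of over 55% in size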
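Read-out is CellTiter-Glo luminescence after 10 minutes at room temperature, following 48 hours' compound treatment of HT-1080-NT cells (750 cells/well, RPMI, 5% FBS, 37 degrees C).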
KB-V1 MDR tox – KB-V1 MDR subline cytotoxicity. KB-V1 MDR cells viability, CellTiter-Glo, 72 h. Potency, µM (titrated, usually from 46.1 µM), hits mostly cytotoxic. 3.4% of 400,000 active. AID 1347076; note: nearly all actives have a fitted effect of over 60% in size
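KB-V1 cells (P-gp-expressing MDR subline of KB-3-1) in phenol-red-free DMEM with 10% FBS were exposed to library compounds over a concentration series for 72 h at 37 degrees C. Viability read by CellTiter-Glo luminescence; concentration-effect curves fitted after normalization.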
IL-1B inflam inh – inflammasome signaling inhibition, IL-1 beta readout. THP-1 LPS/ATP IL-1B secretion, AlphaLISA, 16 h; stronger effect = lower value. activity change, % at 57.5 µM. 4.7% of 360,000 active. AID 743279; in the data active = activity change below about -50%; inconclusive = mostly about -30% to -49%
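Secreted IL-1B measured by AlphaLISA bead assay after 16 h compound exposure of THP-1 cells; compounds (final up to 57.5 uM) added 1 h before LPS (250 ng/mL) and ATP (1.25 mM) stimulation; lower signal means less secretion.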
KB-3-1 tox – kills parental KB-3-1 adenocarcinoma cells | KB-3-1 viability, CellTiter-Glo ATP luminescence, 72 h | Potency, µM (top dose mostly 46.1 µM), actives largely listed as cytotoxic | 1.4% of 400,000 active | AID 1347075; note: nearly all actives have a fitted effect of over 60% in size
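KB-3-1 parental drug-naive adenocarcinoma cells in DMEM/10% FBS, incubated 72 h at 37 C with pin-transferred compounds across a concentration series. Viability by CellTiter-Glo luminescence; concentration-response curves fitted after normalization.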
HT1080 IDH1KD tx – kills HT-1080 cells with IDH1 knockdown. HT-1080 IDH1 knockdown viability, ATP luminescence, 48 h. Potency, µM (series often up to 46.1 µM), hits mostly cytotoxic. 2% of 360,000 active. AID 686971
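Assay cells: HT-1080 with IDH1 knockdown, 750 per well, RPMI/5% FBS. Exposure: 48 h at 37 °C following 2 h pre-incubation. Read: CellTiter-Glo luminescence; fitted concentration-response, curve class assigned.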
Hits are given with their value; ! = a repeat was not active. Unless noted, calls come from the whole dose curve; as a rule, active = well fitted curve in the direction sought with a large enough effect; inconclusive = small, poorly fitted or top-dose-only effect, or another doubt; inactive = no such curve, though single readings can be large; an effect the other way counts as inactive or inconclusive.

`CCOC(=O)c1c(NC(=O)c2nc(SC(C)C)ncc2Cl)sc2c1CCCC2` gave KB-V1 MDR tox inactive and KB-3-1 tox inactive.
Nc1nc(CSC(=S)N2CCOCC2)nc(Nc2ccc(F)cc2)n1 was read as HT1080-NT tox inactive, KB-V1 MDR tox 16.4µM, IL-1B inflam inh inactive, KB-3-1 tox inactive and HT1080 IDH1KD tx inactive.
`OC(c1ccccc1)(c1nc(-c2cc(F)cc(F)c2)cs1)C(F)(F)F` (stereo not drawn) gave HT1080-NT tox inconclusive, KB-V1 MDR tox inactive, IL-1B inflam inh inconclusive, KB-3-1 tox inactive and HT1080 IDH1KD tx inconclusive.
`S=C(NCC1CCCCC1)Nc1ccc(Oc2ccccc2)cc1` gave HT1080-NT tox inactive, KB-V1 MDR tox inconclusive, IL-1B inflam inh -77, KB-3-1 tox inconclusive and HT1080 IDH1KD tx inactive.
`COc1ccc(/C=C2\SC(=O)N(CCNC(=O)C3CSC4(C)CCC(=O)N34)C2=O)cc1` (stereo not drawn) gave HT1080-NT tox inactive, KB-V1 MDR tox inactive, IL-1B inflam inh inactive, KB-3-1 tox inactive and HT1080 IDH1KD tx inactive.
For COc1ccccc1NC(=O)Cc1nnc(SCC(=O)Nc2nccs2)n1C the results were HT1080-NT tox inactive, KB-V1 MDR tox inactive, IL-1B inflam inh inactive, KB-3-1 tox inactive and HT1080 IDH1KD tx inactive.
For COc1ccccc1N1CCN(C(=O)C2CCCN(S(=O)(=O)c3ccc4c(c3)oc(=O)n4C)C2)CC1 (stereo not drawn) the results were HT1080-NT tox inactive, KB-V1 MDR tox inconclusive, IL-1B inflam inh inactive, KB-3-1 tox 10.3µM! and HT1080 IDH1KD tx inactive.
Screening COc1ccccc1-c1ccc2c(c1)C(C)(Cc1cc(Cl)ccc1C(F)(F)F)C(=O)N2 (stereo not drawn) returned HT1080-NT tox inconclusive, KB-V1 MDR tox 21µM, IL-1B inflam inh inactive, KB-3-1 tox inconclusive and HT1080 IDH1KD tx inconclusive.
`O=C(Nc1ccc2oc(-c3ccccc3)nc2c1)C1CCCO1` (stereo not drawn) gave HT1080-NT tox inactive, KB-V1 MDR tox inconclusive, IL-1B inflam inh inactive, KB-3-1 tox inconclusive and HT1080 IDH1KD tx inactive.
`CC(C)(C)OC(=O)N1CCC(NC(=O)c2nc[nH]c2C(=O)NC2CCN(C(=O)OC(C)(C)C)CC2)CC1` gave HT1080-NT tox inactive, KB-V1 MDR tox inconclusive, IL-1B inflam inh inactive, KB-3-1 tox inactive and HT1080 IDH1KD tx inactive.
`Cc1cc(C(=O)N[C@H](c2ccccc2)[C@@]2(C)C[C@@H]2[C@@H](C)C(=O)Nc2ccc3ccccc3c2)no1` gave HT1080-NT tox inactive, KB-V1 MDR tox inconclusive, IL-1B inflam inh -54, KB-3-1 tox inconclusive and HT1080 IDH1KD tx inactive.
For COc1ccc(C(=O)C2CCCN(Cc3ccc4nonc4c3)C2)c(OC)c1 (stereo not drawn) the results were HT1080-NT tox inactive, KB-V1 MDR tox inactive, IL-1B inflam inh -69, KB-3-1 tox inactive and HT1080 IDH1KD tx inactive.
Screening CCOC(=O)Cc1ccc(NC(=O)N(Cc2ccc(OC)cc2)C2CCN(C(C)=O)CC2)cc1 returned KB-V1 MDR tox inactive and KB-3-1 tox inactive.
Screening COc1ccc(CCCc2nc3ccccc3[nH]2)cc1 returned HT1080-NT tox inactive, KB-V1 MDR tox inactive, IL-1B inflam inh inactive, KB-3-1 tox inactive and HT1080 IDH1KD tx inactive.
`CC(OC(=O)c1ccccc1Nc1ccc(SC(F)F)cc1)C(N)=O` (stereo not drawn) gave HT1080-NT tox inactive, KB-V1 MDR tox inconclusive, IL-1B inflam inh -75, KB-3-1 tox inactive and HT1080 IDH1KD tx inactive.
`CCCCC[C@@H](C)N1C[C@H](COCc2ccccc2)Oc2cc(N3CCC[C@@H]3COC)ccc2S1(=O)=O` gave HT1080-NT tox inactive, KB-V1 MDR tox inactive, IL-1B inflam inh inactive, KB-3-1 tox inactive and HT1080 IDH1KD tx inactive.
Cc1ccc(OCCSc2nc3ccccc3n2CC(=O)N2CCCCC2)c(C)c1 was read as KB-V1 MDR tox 12µM and KB-3-1 tox inconclusive.
Cn1c(NCCN2CCCC2)nc2cc(-c3ccsc3)sc2c1=O was read as HT1080-NT tox inconclusive, KB-V1 MDR tox inactive, IL-1B inflam inh -63, KB-3-1 tox inconclusive and HT1080 IDH1KD tx inconclusive.
For COc1ccc(C(O)c2ncc(-c3ccccc3)[nH]2)c(OC)c1 (stereo not drawn) the results were HT1080-NT tox inactive, KB-V1 MDR tox inactive, IL-1B inflam inh inactive, KB-3-1 tox inactive and HT1080 IDH1KD tx inactive.
For Cc1ccc(C)c(CN2CCC(CNC(=O)Nc3ccc(C)c(C)c3)CC2)c1 the results were HT1080-NT tox inactive, KB-V1 MDR tox 18µM, IL-1B inflam inh -64, KB-3-1 tox inconclusive and HT1080 IDH1KD tx inactive.
O=C(Cn1c2c(sc1=O)C1c3ccccc3OCC1CS2)Nc1ccc(Cl)c(Cl)c1 (stereo not drawn) was read as HT1080-NT tox inactive, KB-V1 MDR tox inactive, IL-1B inflam inh inconclusive, KB-3-1 tox 16.4µM and HT1080 IDH1KD tx inactive.
`CCOC(=O)COc1ccc(C)cc1C(=O)c1ccn2nc(-c3ccc(F)cc3)cc2n1` gave KB-V1 MDR tox inactive and KB-3-1 tox inactive.
`CSc1nc(N)nc(SCC(=O)Nc2cccc(F)c2)c1C#N` gave HT1080-NT tox inactive, KB-V1 MDR tox 2.3µM, IL-1B inflam inh inactive, KB-3-1 tox inconclusive and HT1080 IDH1KD tx inactive.
Screening O=C(CCl)N1CCN2C(=O)c3ccccc3C12c1ccc(Cl)cc1 (stereo not drawn) returned HT1080-NT tox 9.2µM, KB-V1 MDR tox inconclusive, IL-1B inflam inh -94.8, KB-3-1 tox inconclusive and HT1080 IDH1KD tx 8.2µM.
`COc1ccc(C(CNC(=O)COc2ccc(Cl)c(C)c2)N2CCCCC2)cc1` (stereo not drawn) gave HT1080-NT tox inactive, KB-V1 MDR tox inactive, IL-1B inflam inh inactive, KB-3-1 tox inactive and HT1080 IDH1KD tx inactive.
`Nc1ncnc2c1ncn2[C@@H]1O[C@H](C(=O)Nc2ccc(C(=O)N3CCCCC3)cc2)[C@@H](O)[C@H]1O` gave HT1080-NT tox inactive, KB-V1 MDR tox inactive, IL-1B inflam inh inactive, KB-3-1 tox inactive and HT1080 IDH1KD tx inactive.
`CC(C)N1CCc2c(sc(NC(=O)c3ccc(C(=O)c4ccccc4)cc3)c2C(N)=O)C1` gave HT1080-NT tox 21µM, KB-V1 MDR tox inactive, IL-1B inflam inh -98, KB-3-1 tox inactive and HT1080 IDH1KD tx 18µM.
Screening CCN(C(=O)CSc1ncccc1C(=O)Oc1cccc([N+](=O)[O-])c1)c1cccc(C)c1 returned HT1080-NT tox inactive, KB-V1 MDR tox inactive, IL-1B inflam inh -55, KB-3-1 tox inactive and HT1080 IDH1KD tx inactive.
Screening O=C(N/N=C/c1ccc([N+](=O)[O-])o1)c1ccccc1-n1cccc1 returned HT1080-NT tox inconclusive, KB-V1 MDR tox inconclusive, IL-1B inflam inh -66, KB-3-1 tox inconclusive and HT1080 IDH1KD tx inconclusive.
CC(C)Oc1ccc(CNC(=O)CC(c2ccccc2)c2cc(Cl)ccc2O)cc1 (stereo not drawn) was read as HT1080-NT tox inconclusive, KB-V1 MDR tox 23µM, IL-1B inflam inh inconclusive, KB-3-1 tox inactive and HT1080 IDH1KD tx inconclusive.
Screening N#Cc1ccc(N[C@@H]2CCN3C(=O)c4ccccc4[C@@H]3C[C@H]2O)cc1 returned HT1080-NT tox inactive, KB-V1 MDR tox inactive, IL-1B inflam inh inactive, KB-3-1 tox inactive and HT1080 IDH1KD tx inactive.

Screening data from PubChem.
